# The list is not random: actives were taken first. Their share in the collection is about 1.4%.
# NS1 function inh: qHTS Assay for Inhibitors of Influenza NS1 Protein Function | 270,000 compounds, 0.4% hits | Potency, µM (highest dose often 46.1 µM), without a hit: top-dose activity, positive = more growth; calls by dose curve; further: actives are rising curves; nearly all actives have a fitted effect of over 50% in size
#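 A cell-based growth assay was used: compounds that relieve NS1-induced slow growth of budding yeast raise OD600. Assay medium was yeast nitrogen base with ammonium sulphate and -URA supplement, pH 6.0, with 2% galactose.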
# Giardia FBPA inh-1: qHTS Assay for Inhibitors of Fructose-1,6-bisphosphate Aldolase from Giardia Lamblia | A8B2U2 | Potency, µM (series often up to 59.6 µM), for the others: at the highest dose activity, negative = inhibition, hits mostly inhibitors | AID 2451, 2010 | purified Giardia FBPA | 290,000 compounds, 0.71% hits; further: on the % scale 0 is the no-effect control and ±100 the full control effect; nearly all actives have a fitted effect of over 55% in size
#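 Giardia FBPA (40 nM reagent) was preincubated 10 min at RT with compound (up to 57.5 uM final), then substrate plus GAPDH/TPI/NAD/arsenate coupling system with diaphorase/resazurin was added; resorufin fluorescence (525/598 nm) was read after 20 min.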
# SARS PLP yeast: qHTS of Yeast-based Assay for SARS-CoV PLP. 330,000 compounds, 0.19% hits. Potency, µM (series often up to 32.9 µM), for inactives: top-dose activity, positive = growth rescue, most hits filed as activators. S. cerevisiae expressing SARS-CoV PLpro, growth rescue. AID 485353, 2010; calls by dose curve; further: 0% is about no effect; nearly all actives have a fitted effect of over 55% in size
# AmpC inh detg: qHTS Inhibitors of AmpC Beta-Lactamase (assay with detergent); AmpC hydrolysis of nitrocefin, absorbance 480 nm, 0.01% Triton; P00811; Potency, µM (highest dose often 114 µM), for the others: at the highest dose activity change, negative = inhibition, usual class: inhibitors; 370,000 compounds, 0.041% hits;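 further: 0% = no-compound wells and -100% = no-enzyme wells; nearly all actives have a fitted effect of over 25% in size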
# Target sequence (P00811 whole entry, looked up): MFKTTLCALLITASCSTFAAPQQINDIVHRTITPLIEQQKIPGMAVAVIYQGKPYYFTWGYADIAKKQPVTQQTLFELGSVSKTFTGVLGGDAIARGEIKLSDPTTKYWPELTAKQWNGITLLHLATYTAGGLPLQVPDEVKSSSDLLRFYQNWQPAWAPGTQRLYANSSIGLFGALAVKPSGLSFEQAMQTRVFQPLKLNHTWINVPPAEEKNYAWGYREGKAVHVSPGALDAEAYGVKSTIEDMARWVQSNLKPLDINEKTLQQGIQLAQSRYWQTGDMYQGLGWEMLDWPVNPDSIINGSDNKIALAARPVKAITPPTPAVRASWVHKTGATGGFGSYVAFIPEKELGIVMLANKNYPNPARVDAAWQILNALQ
#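 20 mM phosphate pH 7.0 + 0.01% (detergent screen) or 0.0001% Triton X-100; 5.3 nM AmpC reagent; cpd preinc 15 min RT; nitrocefin (800 uM stock) to start; A480 q20 s × 4 min; Activity was normalised to no-enzyme and no-compound control wells.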
# AmpC inh no detg: qHTS Inhibitors of AmpC Beta-Lactamase (assay without detergent); P00811; AmpC nitrocefin hydrolysis, absorbance 480 nm, 0.0001% Triton; Potency, µM (highest dose often 57.1 µM), inactives show at the top dose activity change, negative = inhibition, actives largely listed as inhibitors; 330,000 compounds, 0.52% hits;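 further: plate controls were no compound for no effect and no enzyme for full effect; nearly all actives have a fitted effect of over 20% in size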
#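 20 mM phosphate pH 7.0 + 0.01% (detergent screen) or 0.0001% Triton X-100; 5.3 nM AmpC reagent; cpd preinc 15 min RT; nitrocefin (800 uM stock) to start; A480 q20 s × 4 min; Activity was normalised to no-enzyme and no-compound control wells.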
# Giardia growth: qHTS Assay for Inhibitors of Fructose-1,6-bisphosphate Aldolase from Giardia Lamblia: Giardia lamblia growth inhibition | shares compounds with Giardia FBPA inh-1 | Giardia lamblia trophozoite growth inhibition | AID 2785, 2010 | 1,500 compounds, 5% hits | Potency, µM (titrated, usually from 57.5 µM), without a hit: top-dose activity change, negative = inhibition, most hits filed as inhibitors;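 further: trophozoites exposed to compound for 48 h at 37 °C; on the % scale 0 is the no-effect control and ±100 the full control effect; nearly all actives have a fitted effect of over 70% in size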
# Mammalian tox: qHTS Assay for Inhibitors of Fructose-1,6-bisphosphate Aldolase from Giardia Lamblia: Mammalian cellular toxicity. shares compounds with Giardia FBPA inh-1. mammalian cell viability counter-screen, qHTS. Potency, µM (top dose mostly 57.5 µM), without a hit: top-dose viability change, negative = toxicity, most hits filed as inhibitors. 1,500 compounds, 4% hits;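 further: Chinese hamster ovary cells used as mammalian cytotoxicity surrogate; viability measured as cellular ATP by luminescence; compound exposure lasted 48 h before reading; on the % scale 0 is the no-effect control and ±100 the full control effect; nearly all actives have a fitted effect of over 60% in size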
# Giardia FBPA inh-2: qHTS Assay for Inhibitors of Fructose-1,6-bisphosphate Aldolase from Giardia Lamblia: Primary screen confirmation. shares compounds with Giardia FBPA inh-1. Potency, µM (series often up to 57.5 µM), for inactives: at the highest dose activity change, negative = inhibition, hits mostly inhibitors. 1,500 compounds, 5% hits. purified Giardia aldolase enzyme activity, qHTS; further: on the % scale 0 is the no-effect control and ±100 the full control effect; nearly all actives have a fitted effect of over 45% in size
# Rabbit aldolase: qHTS Assay for Inhibitors of Fructose-1,6-bisphosphate Aldolase from Giardia Lamblia: Rabbit FBPA Selectivity. 1,500 compounds, 4% hits. Potency, µM (top dose mostly 57.5 µM), for the others: at the top dose activity, negative = inhibition, most hits filed as inhibitors. Rabbit muscle FBPA enzyme inhibition, selectivity counter-screen. shares compounds with Giardia FBPA inh-1; further: on the % scale 0 is the no-effect control and ±100 the full control effect; nearly all actives have a fitted effect of over 60% in size
# Target sequence (P00883 whole entry, looked up): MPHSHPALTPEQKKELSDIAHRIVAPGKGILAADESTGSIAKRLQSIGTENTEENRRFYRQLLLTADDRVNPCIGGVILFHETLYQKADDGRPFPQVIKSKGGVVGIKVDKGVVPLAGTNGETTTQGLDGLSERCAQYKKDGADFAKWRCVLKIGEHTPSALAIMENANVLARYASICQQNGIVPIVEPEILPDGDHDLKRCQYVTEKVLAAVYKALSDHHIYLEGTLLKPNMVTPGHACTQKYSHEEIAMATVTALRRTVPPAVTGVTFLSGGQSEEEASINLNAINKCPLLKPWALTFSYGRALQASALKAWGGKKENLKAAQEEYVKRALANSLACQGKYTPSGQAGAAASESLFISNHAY
# GAPDH coupling: qHTS Assay for Inhibitors of Fructose-1,6-bisphosphate Aldolase from Giardia Lamblia: Coupling assay counterscreen confirmation | shares compounds with Giardia FBPA inh-1 | GAPDH coupling enzyme counterscreen, biochemical, qHTS | Potency, µM (series often up to 57.5 µM), for inactives: at the highest dose activity change, negative = inhibition, usual class: inhibitors | 1,500 compounds, 6% hits; further: on the % scale 0 is the no-effect control and ±100 the full control effect; nearly all actives have a fitted effect of over 55% in size
# An asterisk follows results filed as active; ? = inconclusive; nt = no result shown; [ ] = another dose, or the depositor's remark. Unless noted, the call rests on the fitted dose curve; in most records, active means well fitted curve in the direction sought with a large enough effect; inconclusive means small, poorly fitted or top-dose-only effect, or another doubt; inactive means no such curve, though single readings can be large; an effect the other way counts as inactive or inconclusive. Potency means the concentration at half of the fitted maximal effect.
SMILES,NS1 function inh,Giardia FBPA inh-1,SARS PLP yeast,AmpC inh detg,AmpC inh no detg,Giardia growth,Mammalian tox,Giardia FBPA inh-2,Rabbit aldolase,GAPDH coupling
Cc1ccc(C2C3=C(CCCC3=O)Nc3[nH]c(=S)[nH]c(=O)c32)cc1 (stereo not given),2.5%,?,5.5%,?,-41.6%,nt,nt,nt,nt,nt
O=C(Nc1nnc(C2=COCCO2)o1)c1ccc(S(=O)(=O)N2CCOCC2)cc1,nt,19.9µM*,0.0%,-1.3%,-22.2%,?,-5.1%,2.7%,5.2%,5.8%
CCCC(=O)Nc1ccc(Cc2ccc(NC(=O)CCC)c(C(=O)O)c2)cc1C(=O)O,4.4%,21.7%,0.9%,1.9%,-35.1%,nt,nt,nt,nt,nt
O=C(N/N=C/c1ccccn1)C(=O)N1CCCCCC1,4.3%,17.7µM*,0.8%,-0.6%,-12.6%,19.5%,0.5%,7.1%,0.8%,4.2%
Cc1ccc(/C(=N/Nc2ncnc3ccccc23)C(=O)O)cc1,23.9%,14.1µM*,-15.7%,-10.4%,88.4%,15.6%,-1.0%,7.8%,-12.2%,-3.6%
CC(C)(C)c1cc(Cl)ccc1OCCn1ccnc1,-77.6%,17.8µM*,-9.8%,-0.7%,55.9%,5.2%,11.9%,-11.0%,-0.1%,-21.4%
O=S(=O)(c1ccc2c(c1)CCCN2)N1CCCC1,nt,nt,6.1%,-0.4%,-15.1%,nt,nt,nt,nt,nt
CC(=O)Nc1c(-c2ccccc2)c2cc(Br)ccc2[nH]c1=O,5.7%,9.6%,2.6%,-1.4%,14.8%,nt,nt,nt,nt,nt
Cc1nn(-c2ccccc2)c(C)c1/C=N/Nc1nc2ccccc2[nH]1,?,19.9µM*,-32.2%,?,-2.3%,14.1µM*,25.1µM*,8.4%,0.1%,-15.6%
Cc1cc(=O)n(CCO)c(O)c1C#N,-4.4%,?,4.9%,2.4%,-19.3%,nt,nt,nt,nt,nt
O=c1cc(-c2ccc(O)cc2)oc2c1ccc1ccccc12,nt,nt,5.0%,-11.1%,9.1%,nt,nt,nt,nt,nt
CC1CCCCN1S(=O)(=O)c1ccc(C(=O)Nc2nnc(-c3ccco3)o2)cc1 (stereo not given),-18.9%,?,5.0%,?,-41.0%,nt,nt,nt,nt,nt
Cc1cccc(NC(=O)CCC2CCN(C(=O)c3ccc(C)s3)CC2)c1,12.1%,nt,5.1%,0.2%,39.5%,nt,nt,nt,nt,nt
COC(=O)CCCC1=CC2=C(c3ccccc3)C(=O)C(C)(OC(=O)C3CCCC3)C(=O)C2=CN1CCN1CCOCC1 (stereo not given),3.6%,?,-3.7%,-2.3%,92.9%,nt,nt,nt,nt,nt
N#Cc1ccc(N=c2ssnc2Cl)cc1,-108.9%,15.8µM*,-5.7%,?,-18.6%,-7.5%,-12.2%,-22.7%,39.8µM*,11.3%
CC(=O)NC1C(=O)SC1(C)C (stereo not given),1.1%,15.8µM*,2.6%,5.6%,-7.5%,-10.1%,-4.9%,-22.4%,-3.9%,-3.4%
O=C(O)Cc1sc(Nc2cccc3ccccc23)nc1-c1ccccc1,nt,nt,9.9%,-0.9%,-38.9%,nt,nt,nt,nt,nt
COc1ccc(CCNC(=O)C(=O)NCC2OCCN2S(=O)(=O)c2ccc(OC)c(OC)c2)cc1OC (stereo not given),-11.8%,-9.6%,3.7%,-6.2%,54.9%,nt,nt,nt,nt,nt
O=C(Nc1nnc(-c2ccncc2)o1)c1cccc(N2C(=O)CCC2=O)c1,nt,19.9µM*,0.7%,1.6%,-4.6%,-6.8%[10.4 µM],-14.8%,6.9%,7.5%,9.5%
CCCCc1cc(=O)oc2cc(OCC(=O)N[C@@H](Cc3ccccc3)C(=O)O)ccc12,?,18.7%,7.9%,?,-40.3%,nt,nt,nt,nt,nt
COc1ccc(Br)cc1CN1CCN(C(=O)c2ccc(F)cc2)CC1,-1.2%,15.8µM*,0.2%,0.4%,154.2%,4.5%,-11.2%,5.1%,12.4%,-6.9%
CN1C(=O)/C(=C/C=C/c2ccco2)C(=O)NC1=S,9.3%,15.8µM*,1.3%,2.7%,-26.4%,27.8%,-5.0%,-20.4%,6.1%,22.5%
O=C(c1cccc(F)c1)N1CCN(Cc2cccc(Br)c2)CC1,-12.4%,14.1µM*,14.8%,-14.1%,89.2%,4.7%,1.1%,8.7%,6.7%,8.2%
NS(=O)(=O)c1ccc(-c2ccc(/C=C3\NC(=S)NC3=O)o2)cc1,-9.6%,15.8µM*,9.1%,-7.3%,-17.2%,?,1.2%,-24.8%,-15.5%,-6.8%
Cc1ccc(-c2csc(NC(=O)CSC3=NCCS3)n2)cc1,3.3%,-17.9%,-31.0%,1.3%,-34.5%,nt,nt,nt,nt,nt
SMILES,NS1 function inh,Giardia FBPA inh-1,SARS PLP yeast,AmpC inh detg,AmpC inh no detg,Giardia growth,Mammalian tox,Giardia FBPA inh-2,Rabbit aldolase,GAPDH coupling
COc1cc2c(cc1NC(=O)Nc1ccc(C)cc1)oc1ccccc12,-55.6%,-3.7%,-19.4%,-0.7%,-43.1%,nt,nt,nt,nt,nt
O=C(NC(=S)NCc1ccccc1)c1cccc([N+](=O)[O-])c1,0.7%,?,11.9%,-12.7%,-36.2%,nt,nt,nt,nt,nt
Cc1ccc(C(=O)CSc2nnc(C3CC3)n2C2CC2)s1,nt,nt,-8.7%,0.3%,-11.2%,nt,nt,nt,nt,nt
Cc1ccc(C)c(NS(=O)(=O)c2ccc3oc(=O)ccc3c2)c1,4.3%,-6.5%,0.6%,5.4%,-2.1%,nt,nt,nt,nt,nt
NC(=S)NC(=O)c1ccccc1,3.1%,-5.8%,-0.4%,?,-13.5%,nt,nt,nt,nt,nt
CC1CCCN(S(=O)(=O)c2ccc(C(=O)Nc3nnc(C4=COCCO4)o3)cc2)C1 (stereo not given),-18.9%,28.2µM*,2.5%,?,-29.7%,-3.3%,13.6%,10.9%,10.2%,15.3%

# Screens: PubChem, National Center for Advancing Translational Sciences (NCATS)
